{"source": "paper PMC7819943", "about": "“Rice protein-binding microarrays: a tool to detect cis-acting elements near promoter regions in rice”", "note": "The full ranking holds about 39,000 sequences; the median of “fluorescence intensity (a.u.)” is about 4,300, and the highest 2% start at about 39,000. The sample holds the highest values, similar sequences and a random draw of the others, so the mix is not that of the screen.", "data": [{"target": "T1, OsSMF1 (Oryza sativa, UniProt Q6ZLB0 1-436)", "T1 sequence": "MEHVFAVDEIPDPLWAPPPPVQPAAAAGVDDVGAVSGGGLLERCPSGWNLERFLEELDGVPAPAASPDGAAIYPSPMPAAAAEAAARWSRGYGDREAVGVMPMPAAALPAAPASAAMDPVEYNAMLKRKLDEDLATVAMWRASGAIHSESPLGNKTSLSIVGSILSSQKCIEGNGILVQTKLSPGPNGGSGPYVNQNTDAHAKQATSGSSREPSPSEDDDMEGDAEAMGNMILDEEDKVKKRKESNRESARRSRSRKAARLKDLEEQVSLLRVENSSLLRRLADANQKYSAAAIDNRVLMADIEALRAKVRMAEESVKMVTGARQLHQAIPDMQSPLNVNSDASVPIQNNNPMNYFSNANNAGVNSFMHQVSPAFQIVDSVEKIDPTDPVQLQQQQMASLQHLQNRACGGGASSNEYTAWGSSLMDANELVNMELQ", "test": "protein-binding microarray (RPBM); PBS, 2% BSA, 51.3 ng/ul salmon testes DNA, 50 uM zinc acetate, 200 nM TF, 25 C, 1 h; high values mean tight binding", "conditions": "protein: recombinant; tags: N-terminal polyhistidine and DsRed monomer fusion (pET32a); chain copies: 2; label: CyDye5-dUTP incorporated in the synthesized complementary strand; 3' TTTTT single-stranded linker to array surface; dsDNA, one strand shown", "in_short": "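Binding signal here means per-feature fluorescence intensity in arbitrary units. The values were read on an Axon 4000B scanner after a custom Agilent array, double-stranded by primer extension with Cy5-dUTP, was incubated with 200 nM protein at 25 °C for 1 h in PBS with 2% BSA, salmon testes DNA and 50 µM zinc acetate, then washed. The proteins were transcription factors with an N-terminal polyhistidine tag and DsRed, expressed in E. coli BL21-CodonPlus and purified on Ni–NTA.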", "values": [{"sequence": "GCGAGCAGTCGATGTCCTCGATGACGATGATGGACTTGCTCGGAGTCACCTAGTGCAG", "binding signal": "4140 fluorescence intensity (a.u.)"}, {"sequence": "AGCAACCAAATCTTCCCAATTCTCACTTGCTCCTAGATACCGGAGTCACCTAGTGCAG", "binding signal": "3840 fluorescence intensity (a.u.)"}, {"sequence": "AGAGCGATCTGATCGACCGAGTTGTGTCATGCCGTACTACCGGAGTCACCTAGTGCAG", "binding signal": "4330 fluorescence intensity (a.u.)"}, {"sequence": "AAATTCGTTCTACAACTAAACAGGTTGCTTCAGAGTGCAACGGAGTCACCTAGTGCAG", "binding signal": "30800 fluorescence intensity (a.u.)"}, {"sequence": "GGTGATTGCATTTGCTGATGTCAGGTATGCCTATTATATTCGGAGTCACCTAGTGCAG", "binding signal": "14700 fluorescence intensity (a.u.)"}, {"sequence": "GTGCTGTTCCTGCATGTGCATGCATGTATGAGTACGTACGCGGAGTCACCTAGTGCAG", "binding signal": "3910 fluorescence intensity (a.u.)"}, {"sequence": "AATGTCCCATCTTTCGTGTGTAAGGCACGTTAGTCTCAGGCGGAGTCACCTAGTGCAG", "binding signal": "4290 fluorescence intensity (a.u.)"}, {"sequence": "GTTTGAATAGGTCTTTCGTCCCACGTGGCATTGACGTGGCCGGAGTCACCTAGTGCAG", "binding signal": "45700 fluorescence intensity (a.u.)"}, {"sequence": "CGTCCGGCGTCGGCGTGGACGGGTCGGCGCGGCGCCCCACCGGAGTCACCTAGTGCAG", "binding signal": "3650 fluorescence intensity (a.u.)"}, {"sequence": "AGCCAGCCCAAAAGCCACGCCGTCCACTCCATCTCCGCCTCGGAGTCACCTAGTGCAG", "binding signal": "48000 fluorescence intensity (a.u.)"}, {"sequence": "GCATGCAGGGCATGGCGAGACGGTGACGTGCTCCAAGGCGCGGAGTCACCTAGTGCAG", "binding signal": "4760 fluorescence intensity (a.u.)"}, {"sequence": "GCGCCGTCGTCGTCGCTGCCGTGGCGCCGCCGCGGCCACCCGGAGTCACCTAGTGCAG", "binding signal": "6800 fluorescence intensity (a.u.)"}, {"sequence": "GTAATAATAGATTATATTCAATTAATTAATTATTTATTATCGGAGTCACCTAGTGCAG", "binding signal": "17400 fluorescence intensity (a.u.)"}, {"sequence": "CGCCATGGGCGACATCGACATCTACAGCCTCTACACTCCGCGGAGTCACCTAGTGCAG", "binding signal": "44200 fluorescence intensity (a.u.)"}, {"sequence": "TCTCCATAAGAGCACCCACCAACTCAGCCTCTCCTCCCATCGGAGTCACCTAGTGCAG", "binding signal": "3340 fluorescence intensity (a.u.)"}, {"sequence": "TGAGCCACGCACTGAACACGACCGTTCGATCCCCTCAAGGCGGAGTCACCTAGTGCAG", "binding signal": "3810 fluorescence intensity (a.u.)"}, {"sequence": "ACGGTCACGGTCCGGCCGCTCTACACGTACGTAGTACGTGCGGAGTCACCTAGTGCAG", "binding signal": "25100 fluorescence intensity (a.u.)"}, {"sequence": "CGATATACGTACACATGTGACATGACGTAATTTTACATCCCGGAGTCACCTAGTGCAG", "binding signal": "4320 fluorescence intensity (a.u.)"}, {"sequence": "TTCTTTTCCCATGGCCTCTGACTATGACATTATTTAAACACGGAGTCACCTAGTGCAG", "binding signal": "3440 fluorescence intensity (a.u.)"}, {"sequence": "CAAGACGGATTTATTAAGCCTAATTAATCTATCATTAGCGCGGAGTCACCTAGTGCAG", "binding signal": "4110 fluorescence intensity (a.u.)"}, {"sequence": "TGGATTTTGCACCGATCGCACCACGTCTCCGTCTGTTTGCCGGAGTCACCTAGTGCAG", "binding signal": "4240 fluorescence intensity (a.u.)"}, {"sequence": "CAAATGTTCTTTTGACGTATATGACCACATATTTGCAGTACGGAGTCACCTAGTGCAG", "binding signal": "3520 fluorescence intensity (a.u.)"}, {"sequence": "TGATGGCGGCTTTAGGTGACATGCAGCATTAAGTGGCATGCGGAGTCACCTAGTGCAG", "binding signal": "4460 fluorescence intensity (a.u.)"}, {"sequence": "CAATAGACTTCAAGGAAGCATACCAATACCAGTAACCACACGGAGTCACCTAGTGCAG", "binding signal": "40800 fluorescence intensity (a.u.)"}, {"sequence": "CAACTTTGGAAGAACTAAACACAGCATATGACAGTGCAGTCGGAGTCACCTAGTGCAG", "binding signal": "4130 fluorescence intensity (a.u.)"}, {"sequence": "CCATCGAATCCGGTTCGCGCGCAAGCAAAATCAGCAGCGTCGGAGTCACCTAGTGCAG", "binding signal": "3830 fluorescence intensity (a.u.)"}, {"sequence": "GGAGTATCCATGCCAGCTAAGCGAGTTGTACAAGGCAAGCCGGAGTCACCTAGTGCAG", "binding signal": "5690 fluorescence intensity (a.u.)"}, {"sequence": "TTTTAGGTAGAATGGTCCTGTTGGATCATCATATCAATGACGGAGTCACCTAGTGCAG", "binding signal": "43400 fluorescence intensity (a.u.)"}, {"sequence": "GAGCGCGAGCTGCTCTCCTCTCCTCCCGCCCCGCGTCGCCCGGAGTCACCTAGTGCAG", "binding signal": "11500 fluorescence intensity (a.u.)"}, {"sequence": "CCCAATCCGAACGGGACAGCTGCCCACGTGCGACCCATGTCGGAGTCACCTAGTGCAG", "binding signal": "4920 fluorescence intensity (a.u.)"}, {"sequence": "AGAGGTACGTAAAATGACACATGTGCCTCTTCATACGCTCCGGAGTCACCTAGTGCAG", "binding signal": "3150 fluorescence intensity (a.u.)"}, {"sequence": "TACTGCCACGTAGGCGCCACGTCAGCGAAACCGCCCTCCACGGAGTCACCTAGTGCAG", "binding signal": "58100 fluorescence intensity (a.u.)"}, {"sequence": "ACACATGGAACTTGTGCCATATATCTGTAGGTGTGAAAATCGGAGTCACCTAGTGCAG", "binding signal": "41300 fluorescence intensity (a.u.)"}, {"sequence": "ATAGAAACATAGCGTGACACAACATAACAAACCAATGCAACGGAGTCACCTAGTGCAG", "binding signal": "4630 fluorescence intensity (a.u.)"}, {"sequence": "TCCTGTCCTTCTTTCTCTTCAAGTCCTTCCTCTTCACTCCCGGAGTCACCTAGTGCAG", "binding signal": "65500 fluorescence intensity (a.u.)"}, {"sequence": "TCCACCACCGCCTGCCTCCATCCACCTCCACTGCAACCTCCGGAGTCACCTAGTGCAG", "binding signal": "3670 fluorescence intensity (a.u.)"}, {"sequence": "TCACCGGTCTCATCCCCGTCATATGCATCCTTATCTCCAACGGAGTCACCTAGTGCAG", "binding signal": "4020 fluorescence intensity (a.u.)"}, {"sequence": "TCACCAGCGTCCGGTCAGCCATGGCGCTGAGTGGCCTCTTCGGAGTCACCTAGTGCAG", "binding signal": "21000 fluorescence intensity (a.u.)"}, {"sequence": "CTTGTTTGATCAAACCGATGCGACGCAGAGAGAGAGAGGTCGGAGTCACCTAGTGCAG", "binding signal": "39400 fluorescence intensity (a.u.)"}, {"sequence": "AATGCCAAGTGGCAGCCTATGAGCGTTTGTAGCATGCCATCGGAGTCACCTAGTGCAG", "binding signal": "41200 fluorescence intensity (a.u.)"}, {"sequence": "CATCGTCCGCCGTGACACGCTGGCGGAGTCCGTGGTGCTACGGAGTCACCTAGTGCAG", "binding signal": "5010 fluorescence intensity (a.u.)"}, {"sequence": "TCCAAGCCGTCCACTCCCCTCCGATCCAACGGTCCAAACCCGGAGTCACCTAGTGCAG", "binding signal": "21800 fluorescence intensity (a.u.)"}, {"sequence": "GATCAAGGAGGCCGTGGCGGACAGGGAGTGCGGGGTGGATCGGAGTCACCTAGTGCAG", "binding signal": "3360 fluorescence intensity (a.u.)"}]}]}
